In PubChem BioAssay (NCI) one finds growth inhibition data, which are given here for 40 compounds.

This is part of a sample that, as a whole, favours compounds with a hit. Of some 79,000 tested, about 15% had one in any assay. Calls of active or inactive are those of the source. No stated cut-off is given here; in the data, active means growth inhibition above about 70%; inactive means the rest.

The nature of the assay: NCI Yeast Anticancer Drug Screen. Data for the sgs1 mgt1 strain (AID 161).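 Further: 0% = growth of cultures given vehicle only.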 The following applies: S. cerevisiae sgs1 mgt1 strain, at 50.0 µM, active compounds read high. Here is the method:
Growth inhibition of yeast strains with defined genetic alterations is measured as a screen for potential anti-cancer activity. Selected strains with alterations in DNA damage repair or cell cycle control were exposed to compounds and growth inhibition was measured relative to vehicle treated controls. The strain used in this assay is sgs1 mgt1
As to `O=C1c2ccccc2-c2ccc(-c3ccc4c5c(cccc35)C(=O)c3ccccc3-4)c3cccc1c23`, the growth inhibition is -7.9% (inactive).

As to `Nc1ncc2[nH]c(I)nc2n1`, the growth inhibition is 0.65% (inactive).

With `O=C(NNc1nc(N2CCOCC2)nc(N2CCOCC2)n1)c1ccccc1`, the growth inhibition was 10.9% (inactive).

`N#CC1=CCc2ccccc2N1C(=O)Oc1ccccc1`: the growth inhibition was 50% (inactive).

Take `OCCn1nnc2ccccc21`: the growth inhibition is -4.35% (inactive).

For the compound `O=C1CCC2(O1)c1ccc(O)cc1Oc1cc(O)ccc12`, the growth inhibition was -17.4% (inactive).

As to `O=[N+]([O-])c1cc(Br)ccc1N1CCCC1`, the growth inhibition was 4.05% (inactive).

For `C=C1CCc2ccccc2C1=O`, the growth inhibition was 4.25% (inactive).

With `CCCCSC(CC(O)C(O)COC(=O)c1ccc([N+](=O)[O-])cc1)SCCCC` (stereo not given), the growth inhibition is 2.7% (inactive).

Consider `CCC1(c2ccccc2)CCCC/C1=N/NC(N)=O` (stereo not given), for which the growth inhibition was -0.8% (inactive).

In the case of `CC(=O)OCC(OC(C)=O)C(OC(C)=O)C(OC(C)=O)C(O)CO` (stereo not given), the growth inhibition is 15.4% (inactive).

Take `O=C(O)c1cc(=O)[nH]c2ccccc12`: the growth inhibition is 8% (inactive).

With `O=S(=O)(O)SCC1=NCCN1`, the growth inhibition was -3.55% (inactive).

For the compound `CCOC(=O)c1c[nH]c2ccc3c(nc(C)n3C)c2c1=O`, the growth inhibition was -5.2% (inactive).

On to `Cc1c(COC(=O)NC(C)C)c(COC(=O)NC(C)C)c2n1CS(=O)(=O)C2`, for which the growth inhibition was -3.2% (inactive).

`CC(=O)OCc1ccc(C)cc1`: the growth inhibition is -12.7% (inactive).

With `C1CCc2[nH]nc(-c3n[nH]c4c3CCCCC4)c2CC1`, the growth inhibition is 19.9% (inactive).

On to `COc1cc([C@@H]2c3cc4c(cc3[C@H](OC(=O)CCCC(=O)O)[C@H]3COC(=O)[C@H]23)OCO4)cc(OC)c1OC`, for which the growth inhibition is 38.5% (inactive).

Consider `CC1(C(=O)O)CCCC2(C)c3ccc(O)cc3CCC12` (stereo not given), for which the growth inhibition is 61.2% (inactive).

As to `CCCCCCCCCCCCCCCCc1c(C)nc(N(C)C)oc1=O`, the growth inhibition is -4.4% (inactive).

Consider `CN(C)CCNc1cccc2oc3ccc(O)cc3c(=O)c12`, for which the growth inhibition was 9.55% (inactive).

As for `C=C1CC2(CCC3C4CC=C5CC(O)CCC5(C)C4CCC32C)OC1=O` (stereo not given), the growth inhibition is 6.45% (inactive).

Turning to `NC(=O)C1CCCN(C2OC(COP(=O)(O)OP(=O)(O)OCC3OC(n4cnc5c(N)ncnc54)C(OP(=O)(O)O)C3O)C(O)C2O)C1` (stereo not given), the growth inhibition was 15.2% (inactive).

Consider `O=C(O)Cc1ccccc1C(=O)O`, for which the growth inhibition is 7.7% (inactive).

Regarding `ClNc1nc(NCl)nc(NCl)n1`, the growth inhibition was -5.1% (inactive).

In the case of `CCN(CC)CCOCC(=O)Nc1ccccc1C`, the growth inhibition is 4.95% (inactive).

In the case of `C=Nc1ccc(C)cc1`, the growth inhibition was -12% (inactive).

Take `CCCCCCCCCCCc1cc(=O)c2c(O)cccc2o1`: the growth inhibition is 9.55% (inactive).

As to `CCC(c1ccccc1)c1cc(C(C)(C)C)cc(C(C)(C)C)c1O` (stereo not given), the growth inhibition is -15.4% (inactive).

With `CCCCNS(=O)(=O)c1cc(C(=O)O)cc(C(=O)O)c1`, the growth inhibition was 4.25% (inactive).

Take `O=C(NN1C(=O)c2cccc3cccc(c23)C1=O)NN1C(=O)c2cccc3cccc(c23)C1=O`: the growth inhibition is 98.2% (active).

For the compound `O=S(Nc1ccc(Cl)cc1)c1ccccc1` (stereo not given), the growth inhibition is 31.1% (inactive).

In the case of `CCN(CC)CCCNC(Cc1ccccc1)c1ccc(OC)cc1` (stereo not given), the growth inhibition is -4.05% (inactive).

In the case of `CCOC(=O)N1CN(C(=O)OCC)CN(C(=O)OCC)C1`, the growth inhibition was 9.45% (inactive).

Take `COC(=O)c1cccn1C(=O)c1ccc(C)c(OCc2ccccc2)c1[N+](=O)[O-]`: the growth inhibition is 4.95% (inactive).

As for `CN(C)CCN1C(=O)c2c(c3cccn3c3c2cnn3-c2ccccc2)C1=O`, the growth inhibition is 34% (inactive).

On to `O=C1C(O)=C(Cl)C(=O)C(OC2=C(Cl)C(=O)C(OC3=C(Cl)C(=O)C(OC4=C(Cl)C(=O)C(Cl)=C(Cl)C4=O)=C(Cl)C3=O)=C(Cl)C2=O)=C1Cl`, for which the growth inhibition was -17.3% (inactive).

Turning to `CC(=N/NC(=S)NCCN1CCCC1)/C(C)=N\NC(=S)NCCN1CCCC1`, the growth inhibition was 47.6% (inactive).

In the case of `Cn1cnc([N+](=O)[O-])c1Sc1ccncc1S(N)(=O)=O`, the growth inhibition was 0.2% (inactive).

Consider `CCCC(=O)OCC(C)(C)COC(=O)CCC`, for which the growth inhibition was 10.9% (inactive).
